Here are results for 40 sequences from publication PMC7862700, “An all-to-all approach to the identification of sequence-specific readers for epigenetic DNA modifications on cytosine”.

Chain of ELF1 (P32519 whole entry, the tested form may be a part): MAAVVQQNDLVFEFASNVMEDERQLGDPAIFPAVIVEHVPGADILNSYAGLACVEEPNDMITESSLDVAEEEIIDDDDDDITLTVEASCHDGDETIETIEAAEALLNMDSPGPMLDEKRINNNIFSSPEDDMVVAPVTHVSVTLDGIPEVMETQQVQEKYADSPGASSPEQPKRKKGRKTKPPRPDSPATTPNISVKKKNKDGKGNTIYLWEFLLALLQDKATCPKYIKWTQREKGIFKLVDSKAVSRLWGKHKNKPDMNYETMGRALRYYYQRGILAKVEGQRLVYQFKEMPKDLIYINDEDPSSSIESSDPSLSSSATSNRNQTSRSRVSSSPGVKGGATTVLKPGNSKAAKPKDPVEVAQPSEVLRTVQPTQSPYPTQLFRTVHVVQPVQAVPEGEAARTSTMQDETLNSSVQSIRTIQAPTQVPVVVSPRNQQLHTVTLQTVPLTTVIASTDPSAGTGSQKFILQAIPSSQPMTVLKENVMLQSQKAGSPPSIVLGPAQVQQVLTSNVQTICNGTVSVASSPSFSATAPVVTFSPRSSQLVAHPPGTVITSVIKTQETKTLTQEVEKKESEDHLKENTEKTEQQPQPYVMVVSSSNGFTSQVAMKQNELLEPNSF

The first test concerns the target ELF1 (Homo sapiens, UniProt P32519 1-619). The test can be described thus: DAPPL (digital affinity profiling via proximity ligation, sequencing); 10 mM Tris-HCl pH 7.5, 50 mM NaCl, 1 mM DTT, 4% glycerol, room temperature, 30 min; GST-TFs on glutathione beads, 16-mer random dsDNA library, 0.1% formaldehyde crosslink after washing; high values mean tight binding. The following applies: protein: recombinant; tags: N-terminal GST; dsDNA, one strand shown. In outline: (§1)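 After expression in yeast as GST fusions, human transcription factors were bound to glutathione beads, DNA-barcoded and mixed with a tag-only sample. The pools were incubated with 200 nmole of a 16-mer random double-stranded DNA library in Tris/NaCl/DTT/glycerol buffer (30 min, room temperature), washed and crosslinked with 0.1% formaldehyde. Proximity ligation with BsaI/T4 ligase ran for 1 h at 37 °C, before PCR amplification and sequencing on an Illumina NextSeq500. Binding signal is a hexamer's read frequency for a factor divided by its frequency for the tag-only sample.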
On to TGGCAA, for which the binding signal is 1.2 fold enrichment (6-mer frequency, TF over GST control).
In the case of AATAAC, the binding signal was 1.23 fold enrichment (6-mer frequency, TF over GST control).
Still for that read-out and setting: in the case of ATTTGT it was 1.31 fold enrichment (6-mer frequency, TF over GST control); in that of CTGGCA, 1.26 fold enrichment (6-mer frequency, TF over GST control); in that of GCTTAT, 1.28 fold enrichment (6-mer frequency, TF over GST control).
For the sequence TGTCTA, the binding signal was 1.15 fold enrichment (6-mer frequency, TF over GST control).
In the case of GCCGAT, the binding signal is 1.03 fold enrichment (6-mer frequency, TF over GST control).
Consider ATTGGG, for which the binding signal is 1.21 fold enrichment (6-mer frequency, TF over GST control).
On to TTGATC, for which the binding signal was 1.21 fold enrichment (6-mer frequency, TF over GST control).
Same read-out and setting: with AATCGC the figure was 1.13 fold enrichment (6-mer frequency, TF over GST control); with CCTCTC, 1.43 fold enrichment (6-mer frequency, TF over GST control); with CCTCTT, 1.5 fold enrichment (6-mer frequency, TF over GST control).
For TTTGGA, the binding signal was 1.18 fold enrichment (6-mer frequency, TF over GST control).
The same measure, in the same setting: in the case of TCTACA it was 1.28 fold enrichment (6-mer frequency, TF over GST control); in that of TCTCGC, 1.77 fold enrichment (6-mer frequency, TF over GST control).
Still for that read-out and setting: with CTGATG the figure was 1.6 fold enrichment (6-mer frequency, TF over GST control); with CTGATC, 1.4 fold enrichment (6-mer frequency, TF over GST control); with CTCATC, 1.35 fold enrichment (6-mer frequency, TF over GST control).
As for ATATTT, the binding signal is 1.55 fold enrichment (6-mer frequency, TF over GST control).
Same read-out and setting: with TACAAT the figure was 1.3 fold enrichment (6-mer frequency, TF over GST control).
The same measure, in the same setting: in the case of CACTTG it was 1.33 fold enrichment (6-mer frequency, TF over GST control); in that of TACGTT, 1.29 fold enrichment (6-mer frequency, TF over GST control).
In the case of CATTCG, the binding signal is 1.28 fold enrichment (6-mer frequency, TF over GST control).
The same measure, in the same setting: in the case of CCTTCG it was 1.33 fold enrichment (6-mer frequency, TF over GST control); in that of TGACCT, 1.84 fold enrichment (6-mer frequency, TF over GST control).
As for TATAAC, the binding signal was 1.29 fold enrichment (6-mer frequency, TF over GST control).
Turning to CTTTCA, the binding signal is 1.41 fold enrichment (6-mer frequency, TF over GST control).
As for AATATT, the binding signal was 1.36 fold enrichment (6-mer frequency, TF over GST control).
Same read-out and setting: in the case of CTTGCA it was 1.4 fold enrichment (6-mer frequency, TF over GST control); in that of TTGCGG, 1.38 fold enrichment (6-mer frequency, TF over GST control).
Same read-out and setting: with TCTGTT the figure was 1.42 fold enrichment (6-mer frequency, TF over GST control); with TCCTGG, 1.69 fold enrichment (6-mer frequency, TF over GST control); with CGAAAA, 1.05 fold enrichment (6-mer frequency, TF over GST control).
The same measure, in the same setting: in the case of TAATCC it was 1.15 fold enrichment (6-mer frequency, TF over GST control); in that of TTTCTT, 1.38 fold enrichment (6-mer frequency, TF over GST control); in that of CTCAGC, 1.3 fold enrichment (6-mer frequency, TF over GST control).
Consider ACTTGT, for which the binding signal is 1.29 fold enrichment (6-mer frequency, TF over GST control).
Still for that read-out and setting: with CTTCTA the figure was 1.52 fold enrichment (6-mer frequency, TF over GST control); with TTCGAT, 1.41 fold enrichment (6-mer frequency, TF over GST control); with TCTCCG, 1.6 fold enrichment (6-mer frequency, TF over GST control).

For the next test, the target named is T1, EHF (Homo sapiens, UniProt Q9NZC4 1-300).
T1 sequence: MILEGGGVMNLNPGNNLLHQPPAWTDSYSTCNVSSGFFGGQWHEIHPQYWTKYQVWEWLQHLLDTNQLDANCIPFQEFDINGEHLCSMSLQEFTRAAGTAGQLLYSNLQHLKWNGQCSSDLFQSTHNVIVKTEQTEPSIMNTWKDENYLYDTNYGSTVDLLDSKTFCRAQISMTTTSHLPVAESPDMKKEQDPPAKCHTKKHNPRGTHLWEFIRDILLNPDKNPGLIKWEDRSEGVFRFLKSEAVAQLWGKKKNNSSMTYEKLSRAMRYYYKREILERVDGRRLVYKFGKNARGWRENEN
The description is as above. The settings on record: protein: recombinant; tags: N-terminal GST; dsDNA, one strand shown. In outline:
as §1
On to TGGCAA, for which the binding signal was 1.16 fold enrichment (6-mer frequency, TF over GST control).
Same read-out and setting: with AATAAC the figure was 1.26 fold enrichment (6-mer frequency, TF over GST control); with ATTTGT, 1.3 fold enrichment (6-mer frequency, TF over GST control).
The same measure, in the same setting: with CTGGCA the figure was 1.23 fold enrichment (6-mer frequency, TF over GST control); with GCTTAT, 1.12 fold enrichment (6-mer frequency, TF over GST control); with TGTCTA, 1.12 fold enrichment (6-mer frequency, TF over GST control).
As to GCCGAT, the binding signal is 1.01 fold enrichment (6-mer frequency, TF over GST control).
Still for that read-out and setting: in the case of ATTGGG it was 1.24 fold enrichment (6-mer frequency, TF over GST control); in that of TTGATC, 1.12 fold enrichment (6-mer frequency, TF over GST control).
On the same count and under the same terms, in the case of AATCGC it was 1.16 fold enrichment (6-mer frequency, TF over GST control).
As for CCTCTC, the binding signal was 1.34 fold enrichment (6-mer frequency, TF over GST control).
On the same count and under the same terms, with CCTCTT the figure was 1.71 fold enrichment (6-mer frequency, TF over GST control); with TTTGGA, 1.09 fold enrichment (6-mer frequency, TF over GST control).
The same measure, in the same setting: in the case of TCTACA it was 1.25 fold enrichment (6-mer frequency, TF over GST control); in that of TCTCGC, 1.65 fold enrichment (6-mer frequency, TF over GST control).
Same read-out and setting: in the case of CTGATG it was 1.59 fold enrichment (6-mer frequency, TF over GST control); in that of CTGATC, 1.39 fold enrichment (6-mer frequency, TF over GST control); in that of CTCATC, 1.35 fold enrichment (6-mer frequency, TF over GST control).
In the case of ATATTT, the binding signal is 1.56 fold enrichment (6-mer frequency, TF over GST control).
Still for that read-out and setting: with TACAAT the figure was 1.38 fold enrichment (6-mer frequency, TF over GST control).
On the same count and under the same terms, in the case of CACTTG it was 1.36 fold enrichment (6-mer frequency, TF over GST control); in that of TACGTT, 1.24 fold enrichment (6-mer frequency, TF over GST control).
Still for that read-out and setting: in the case of CATTCG it was 1.08 fold enrichment (6-mer frequency, TF over GST control); in that of CCTTCG, 1.19 fold enrichment (6-mer frequency, TF over GST control); in that of TGACCT, 1.86 fold enrichment (6-mer frequency, TF over GST control).
On to TATAAC, for which the binding signal is 1.15 fold enrichment (6-mer frequency, TF over GST control).
The same measure, in the same setting: in the case of CTTTCA it was 1.3 fold enrichment (6-mer frequency, TF over GST control).
Regarding AATATT, the binding signal is 1.32 fold enrichment (6-mer frequency, TF over GST control).
CTTGCA: the binding signal is 1.33 fold enrichment (6-mer frequency, TF over GST control).
For the sequence TTGCGG, the binding signal is 1.3 fold enrichment (6-mer frequency, TF over GST control).
The same measure, in the same setting: in the case of TCTGTT it was 1.45 fold enrichment (6-mer frequency, TF over GST control).
On the same count and under the same terms, in the case of TCCTGG it was 1.66 fold enrichment (6-mer frequency, TF over GST control); in that of CGAAAA, 1.14 fold enrichment (6-mer frequency, TF over GST control).
On the same count and under the same terms, in the case of TAATCC it was 1.25 fold enrichment (6-mer frequency, TF over GST control); in that of TTTCTT, 1.29 fold enrichment (6-mer frequency, TF over GST control); in that of CTCAGC, 1.28 fold enrichment (6-mer frequency, TF over GST control).
Take ACTTGT: the binding signal is 1.31 fold enrichment (6-mer frequency, TF over GST control).
Consider CTTCTA, for which the binding signal was 1.54 fold enrichment (6-mer frequency, TF over GST control).
The same measure, in the same setting: with TTCGAT the figure was 1.38 fold enrichment (6-mer frequency, TF over GST control).
As to TCTCCG, the binding signal is 1.57 fold enrichment (6-mer frequency, TF over GST control).

A further test concerns the target SPI1 (Homo sapiens, UniProt P17947 1-270). Described as above. The following applies: protein: recombinant; tags: N-terminal GST; dsDNA, one strand shown. In outline:
as §1
Take TGGCAA: the binding signal is 1.2 fold enrichment (6-mer frequency, TF over GST control).
Take AATAAC: the binding signal was 1.18 fold enrichment (6-mer frequency, TF over GST control).
Still for that read-out and setting: in the case of ATTTGT it was 1.26 fold enrichment (6-mer frequency, TF over GST control); in that of CTGGCA, 1.22 fold enrichment (6-mer frequency, TF over GST control); in that of GCTTAT, 1.3 fold enrichment (6-mer frequency, TF over GST control).
Same read-out and setting: in the case of TGTCTA it was 1.09 fold enrichment (6-mer frequency, TF over GST control).
Same read-out and setting: with GCCGAT the figure was 1.12 fold enrichment (6-mer frequency, TF over GST control); with ATTGGG, 1.25 fold enrichment (6-mer frequency, TF over GST control); with TTGATC, 1.23 fold enrichment (6-mer frequency, TF over GST control).
Turning to AATCGC, the binding signal was 1.05 fold enrichment (6-mer frequency, TF over GST control).
Still for that read-out and setting: in the case of CCTCTC it was 1.39 fold enrichment (6-mer frequency, TF over GST control); in that of CCTCTT, 2.57 fold enrichment (6-mer frequency, TF over GST control).
For the sequence TTTGGA, the binding signal was 1.19 fold enrichment (6-mer frequency, TF over GST control).
Consider TCTACA, for which the binding signal is 1.14 fold enrichment (6-mer frequency, TF over GST control).
The same measure, in the same setting: in the case of TCTCGC it was 1.69 fold enrichment (6-mer frequency, TF over GST control).
The same measure, in the same setting: with CTGATG the figure was 1.63 fold enrichment (6-mer frequency, TF over GST control); with CTGATC, 1.27 fold enrichment (6-mer frequency, TF over GST control); with CTCATC, 1.21 fold enrichment (6-mer frequency, TF over GST control).
ATATTT: the binding signal is 1.43 fold enrichment (6-mer frequency, TF over GST control).
On the same count and under the same terms, with TACAAT the figure was 1.25 fold enrichment (6-mer frequency, TF over GST control).
